High-throughput results: PubChem BioAssay, National Center for Advancing Translational Sciences (NCATS)
Shown are actives, neighbours in structure and some others; about 1.3% of the full set was active somewhere.
KCNH2 3.1 block: KCNH2 3.1 (human) potassium channel inhibition; U2OS KCNH2 3.1, thallium flux FluxOr; stronger effect = lower value; activity change, % (tested at about 1.8 µM); hit rate 0.95% among 340,000; AID 720553;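 active = maximum activity change below -70%; inconclusive = maximum activity change from -70% to -50%; inactive = maximum activity change above -50%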;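 note: thallium influx rate constant from kinetic fluorescence after stimulation buffer; % is set by controls: 0 for no effect and ±100 for the full control effect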
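Measured as rate of thallium-driven FluxOr signal in transduced U2OS cells carrying the 3.1 channel, read kinetically for 2 min upon stimulation; values are rate constants scaled to DMSO control wells.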
TRPV1 ag: human TRPV1 agonism; AID 540275; TRPV1-expressing cells, Fluo-8 calcium influx, agonist mode; Q8NER1; activation, % at 8.33 µM; hit rate 0.19% among 320,000; in the data active = activation above about 80%; inconclusive = between about 30% and that limit; note: 0% is about no effect
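Cells expressing TRPV1 were dye-loaded with Fluo-8 and read kinetically: 10 s baseline, 3 min after compound (agonist portion), then 2 min after EC20 capsaicin (allosteric enhancer portion). Calcium-bound dye fluorescence at 480/520 nm.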
TRPML1 inh: human mucolipin-1 channel inhibition | activity change, negative = inhibition, % (no concentration beside the values) | hit rate 0.02% among 390,000 | AID 624415 | TRPML1-inducible cells, Ca2+ dye fluorescence, FDSS; stronger effect = lower value; inhibition of EC80 agonist-evoked calcium signal; in the data active = activity change below about -50%; inconclusive = between about -30% and that limit;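 note: stimulus is agonist 54-4 at its EC80 concentration; % is set by controls: 0 for no effect and ±100 for the full control effect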
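Tet-induced TRPML1-DL cells loaded with Ca8 no-wash calcium dye were read kinetically on FDSS. Compound addition was followed by EC80 agonist 54-4 (4 uM final); inhibition was read over 110 s.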
TRPML1 agonist: activates the human TRPML1 channel | AID 624414 | Q9GZU1 | hit rate 0.12% among 410,000 | activation, % (concentration not given with the values) | TRPML1-expressing cells, Ca2+ dye fluorescence, FDSS; in the data active = activation above about 50%; inconclusive = mostly about 30% to 49%; note: 0% is about no effect
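Tet-induced TRPML1-DL cells, 1,500 per well, cultured overnight, were loaded with a no-wash Ca2+ dye for 45–90 min. Calcium fluorescence was recorded on the FDSS for 110 s after compound addition, before the EC80 agonist (4 uM 54-4) was added.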
TRPV1 potentiator: potentiators of human vanilloid receptor 1 (TRPV1); Q8NER1; TRPV1-expressing cells, Fluo-8 calcium influx, capsaicin EC20 potentiation; potentiation, % at 8.33 µM; hit rate 0.02% among 320,000; in the data active = potentiation above about 80%; inconclusive = between about 30% and that limit; note: 0% is about no effect
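Cells expressing TRPV1 were dye-loaded with Fluo-8 and read kinetically: 10 s baseline, 3 min after compound (agonist portion), then 2 min after EC20 capsaicin (allosteric enhancer portion). Calcium-bound dye fluorescence at 480/520 nm.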
KCNH2 WT inh: KCNH2 (human, wildtype) channel inhibition. activity change, % at 1.84 µM. Q12809. hit rate 0.37% among 340,000. U2OS, BacMam KCNH2, thallium flux FluxOr; stronger effect = lower value;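 active = maximum activity change below -70%; inconclusive = maximum activity change between -70% and -50%; inactive = maximum activity change above -50%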; note: % is set by controls: 0 for no effect and ±100 for the full control effect
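U2OS cells transduced with wild-type KCNH2 virus are loaded with FluxOr dye for 45 min, and thallium flux is measured in kinetic reads before and after stimulation buffer. Rate constants are normalized to DMSO controls.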
* hit, by the source's call.

For CCOC(=O)/C=C1\CN(Cc2ccc(OC)cc2)S(=O)(=O)c2ccc(C(F)(F)F)cc21 the results were TRPML1 agonist 0.
For COc1ccc(CCNC(=O)/C=C/c2ccc(C)cc2)cc1OC the results were KCNH2 3.1 block -89*, TRPV1 ag inconclusive, TRPML1 inh 4, TRPML1 agonist 0, TRPV1 potentiator -23 and KCNH2 WT inh -1.
For CC(C)(C)c1ccc(/C=C/C(=O)N2CCCCC2)cc1 the results were KCNH2 3.1 block 1, TRPV1 ag 94*, TRPML1 inh -9, TRPML1 agonist 1 and TRPV1 potentiator -20.
`Cc1cccc(C(C)n2nnc3ccccc32)c1O` (configuration not stated) gave KCNH2 3.1 block -6, TRPV1 ag 12, TRPML1 inh -6, TRPML1 agonist 0, TRPV1 potentiator 86* and KCNH2 WT inh -25.
Screening N#Cc1ccccc1OCCCN1CCC(Cc2ccccc2)CC1 returned KCNH2 3.1 block -96*, TRPV1 ag 6, TRPML1 inh 6, TRPML1 agonist -1, TRPV1 potentiator -4 and KCNH2 WT inh -90*.
CCc1ccc(/C=N/NC(=O)c2c[nH]c3ccccc23)s1 was read as KCNH2 3.1 block 3, TRPV1 ag 85*, TRPML1 inh -1, TRPML1 agonist 3, TRPV1 potentiator -14 and KCNH2 WT inh -5.
For O=C(Nc1ccc(F)cc1F)N1CCCN(c2ccc([N+](=O)[O-])cn2)CC1 the results were KCNH2 3.1 block -1, TRPV1 ag 13, TRPML1 inh 3, TRPML1 agonist -1, TRPV1 potentiator -1 and KCNH2 WT inh -3.
For COc1cccc(/C=c2/[nH]c(=O)/c(=C\c3cccc(OC)c3OC)[nH]c2=O)c1OC the results were TRPML1 agonist -1.
CCc1ccc(S(=O)(=O)N(C(C)=O)c2ccc3oc4c(c3c2)CCCC4)cc1 was read as TRPML1 inh -2 and TRPML1 agonist 21.
Screening CCOC(=O)Cn1c(=O)c(-c2ccccc2N)nc2ccccc21 returned KCNH2 3.1 block -12, TRPV1 ag 1, TRPML1 inh -11, TRPML1 agonist 0, TRPV1 potentiator -10 and KCNH2 WT inh 0.
Screening O=C(O)c1ccc(CNc2ncnc3nc[nH]c23)cc1 returned TRPML1 agonist 0.
Screening c1ccc(-c2c(-c3ccccc3)n(Cc3ccco3)c3ncnc(NCCCn4ccnc4)c23)cc1 returned TRPV1 ag 0, TRPML1 inh 34, TRPML1 agonist 1, TRPV1 potentiator 11 and KCNH2 WT inh 13.
For C=CCOc1ccccc1CN1CCC(CO)(CCOc2ccccc2)CC1 the results were KCNH2 3.1 block -80*, TRPV1 ag 1, TRPML1 inh 21, TRPML1 agonist 0, TRPV1 potentiator 2 and KCNH2 WT inh inconclusive.
Clc1ccc(Cl)c(OCCCCNCc2ccccc2)c1 was read as KCNH2 3.1 block -93*, TRPV1 ag 3, TRPML1 inh 0, TRPML1 agonist 1, TRPV1 potentiator -2 and KCNH2 WT inh 1.
`CC(=O)c1cccc(NC(=O)c2nc3ccccc3nc2N2CCCCC2)c1` gave TRPML1 inh inconclusive and TRPML1 agonist 1.
For CCOC(=O)c1c(CSC(=N)N)n(-c2ccc(Br)cc2)c2cc(Br)c(OC(C)=O)cc12 the results were KCNH2 3.1 block -11, TRPV1 ag -1, TRPML1 inh -11, TRPML1 agonist 0, TRPV1 potentiator 2 and KCNH2 WT inh -1.
COc1cccc(C2CC3(CC(C)(C)NC(=S)N3)Oc3cc(O)ccc32)c1 (configuration not stated) was read as KCNH2 3.1 block -6, TRPV1 ag -2, TRPML1 inh -18, TRPML1 agonist 0, TRPV1 potentiator -8 and KCNH2 WT inh 3.
For CCN1CCN(CCC(=O)Nc2cccc(C)c2)CC1 the results were KCNH2 3.1 block -20, TRPV1 ag -2, TRPML1 inh 31, TRPML1 agonist 0, TRPV1 potentiator 13 and KCNH2 WT inh 5.
Screening N=c1c2c(-c3ccccc3)c(-c3ccccc3)n(Cc3ccco3)c2ncn1CCCN1CCOCC1 returned KCNH2 3.1 block -78*, TRPV1 ag 1, TRPML1 inh 11, TRPML1 agonist 0, TRPV1 potentiator 10 and KCNH2 WT inh -4.
Screening Cc1ccccc1C(=O)OCc1cc(=O)n2nc(C3CCCCC3)sc2n1 returned TRPML1 inh -8 and TRPML1 agonist -1.
`Cc1nc2ccccc2n1CCOc1ccc([N+](=O)[O-])cc1` gave KCNH2 3.1 block -79*, TRPV1 ag 6, TRPML1 inh -4, TRPML1 agonist -1, TRPV1 potentiator -1 and KCNH2 WT inh 45.
`COC(=O)c1[nH]c2cc(OC)ccc2c1NC(=O)CCN1CCN(c2cccc(C)c2C)CC1` gave KCNH2 3.1 block -91*, TRPV1 ag inconclusive, TRPML1 inh -1, TRPML1 agonist -1, TRPV1 potentiator -7 and KCNH2 WT inh 6.
For O=C1CSC(c2ccc(Cl)cc2)N1c1cccnc1 (configuration not stated) the results were KCNH2 3.1 block -6, TRPV1 ag -2, TRPML1 inh -22, TRPML1 agonist 78*, TRPV1 potentiator 9 and KCNH2 WT inh -7.
COc1cccc2[nH]c3c(N4CCCCC4)ncnc3c12 was read as KCNH2 3.1 block 7, TRPV1 ag 3, TRPML1 inh 5, TRPML1 agonist -1, TRPV1 potentiator 8 and KCNH2 WT inh 5.
For COC(=O)c1cc(S(=O)(=O)NCC2CCN(Cc3ccccc3F)CC2)c[nH]1 the results were KCNH2 3.1 block -118*, TRPV1 ag -2, TRPML1 inh -1, TRPML1 agonist 0, TRPV1 potentiator inconclusive and KCNH2 WT inh 11.
Screening CSC1=NSC2=NC(=O)/C(=C/c3coc4ccc(O)cc4c3=O)C(=N)N12 returned TRPV1 ag 22, TRPML1 inh 4, TRPML1 agonist 67*, TRPV1 potentiator 8 and KCNH2 WT inh -9.
COc1cccc(NC(=O)CN2C(=O)COc3ccc(S(=O)(=O)N4CCOCC4)cc32)c1 was read as KCNH2 3.1 block 2, TRPV1 ag 8, TRPML1 inh 38, TRPML1 agonist 1, TRPV1 potentiator -5 and KCNH2 WT inh 15.
